Experiment [1] can be described thus: BSK_4H_Eotaxin3: BioMAP Diversity Plus: 4H Assay for Eotaxin 3 Biomarker Activity (AID 2283000).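 As to outcome: CCL26 protein level quantified by ELISA in parallel with SRB cytotoxicity check.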 The conditions noted are these: primary human endothelial cells (HUVEC); actives raise or lower the signal. The procedure, abridged:
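Readout is Eotaxin-3 (CCL26) level by ELISA in primary human umbilical vein endothelial cells harvested 24 h after chemical exposure; activity fitted in both directions against DMSO control.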

The target in experiment [2] is human Peroxisome Proliferator-activated Receptor alpha (PPARa), PPARA (gene 5465) (UniProt Q07869). The experiment can be described thus: ATG_PPARa_TRANS: Attagene TRANS-FACTORIAL HepG2 Assay for human Peroxisome Proliferator-activated Receptor alpha (PPARa) (AID 2283001; active = hit-call score of the fitted dose curve at least 0.9, where 1 is the maximum;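 as to AC50: potency for gain of reporter signal over DMSO so agonist or activator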). Summed up: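 Exposure: 24 h, transiently transfected HepG2 cells. Endpoint: GAL4-UAS reporter mRNA, RT-PCR with capillary electrophoresis fluorescence. Baseline: DMSO; increases fitted.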

In experiment [3] the target is human Peroxisome Proliferator-activated Receptor delta (PPARd), PPARD (gene 5467) (UniProt Q03181). Description: ATG_PPARd_TRANS: Attagene TRANS-FACTORIAL HepG2 Assay for human Peroxisome Proliferator-activated Receptor delta (PPARd) (AID 2283002; active = hit-call score of the fitted dose curve at least 0.9, where 1 is the maximum). The procedure, abridged:
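HepG2 cells transiently transfected with multiplexed GAL4-UAS reporter units and exogenous chimeric NR-Gal4 proteins; 24 h compound exposure. Reporter mRNA measured by RT-PCR, 6-FAM labelling, HpaI digestion and capillary electrophoresis; gain of signal versus DMSO.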

Read-out in experiment [4]: Intercellular Adhesion Molecule 1 (ICAM1), ICAM1 (gene 3383)
The experiment can be described thus: BSK_3C_ICAM1: BioMAP Diversity Plus: 3C Assay for Intercellular Adhesion Molecule 1 (ICAM1) Biomarker Activity (AID 2283003). The following applies: primary human endothelial cells (HUVEC); actives raise or lower the signal. Summed up:
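Using DMSO as baseline, bidirectional curve fitting was applied to ICAM-1 ELISA signals from HUVEC in the 3C system, measured 24 h after compound addition.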

Experiment [5] is described as follows: BSK_3C_Proliferation: Cell Proliferation Assessment in the BioMAP Diversity Plus: 3C Assay (AID 2283006).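 As to AC50: potency may reflect either rise or fall in cell number versus DMSO.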 The conditions noted are these: primary human endothelial cells (HUVEC). The procedure, abridged:
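Measured here: sulforhodamine B (0.1%) staining of TCA-fixed sub-confluent umbilical vein endothelial cultures 48 h post-dosing, absorbance 560 nm. DMSO served as negative control and baseline; both signal gain and loss were modelled.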

The target in experiment [6] is Peroxisome proliferator-activated receptor gamma (Homo sapiens) (UniProt P37231). The experiment can be described thus: ATG_PPARg_TRANS: Attagene TRANS-FACTORIAL HepG2 Assay for human Peroxisome Proliferator-activated Receptor-gamma (PPARg) (AID 2283007; active = hit-call score of the fitted dose curve at least 0.9, where 1 is the maximum). Summed up:
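After 24 h of chemical exposure, transfected HepG2 cells carrying PPARγ-Gal4 chimera reporter constructs are lysed for RNA. Reporter transcripts are measured by RT-PCR and capillary electrophoresis with fluorescent labelling, and gain of signal is fitted versus DMSO.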

The target of experiment [7] is Nuclear receptor subfamily 1 group I member 2 (Homo sapiens) (UniProt O75469). Description: ATG_PXR_TRANS: Attagene TRANS-FACTORIAL HepG2 Assay for human Pregnane X Receptor (PXR) (AID 2283008; active = hit-call score of the fitted dose curve at least 0.9, where 1 is the maximum). The procedure, abridged:
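Transient HepG2 transfectants carrying multiplexed reporter transcription units; PXR activity read through a Gal4 chimera. 24 h exposure. RT-PCR/CE fluorescence; upward curve fit referenced to DMSO.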

Experiment [8] has as its target human Retinoic Acid Receptor beta (RARb), RARB (gene 5915) (UniProt P10826). Description: ATG_RARb_TRANS: Attagene TRANS-FACTORIAL HepG2 Assay for human Retinoic Acid Receptor beta (AID 2283004; active = hit-call score of the fitted dose curve at least 0.9, where 1 is the maximum). Summed up:
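Readout is reporter mRNA induction: RNA reverse-transcribed, PCR-amplified, FAM-labelled, HpaI-cut and resolved by capillary electrophoresis. Transiently transfected HepG2 cells carrying exogenous NR–Gal4 chimeras were dosed for 24 h; activity fitted upward relative to DMSO.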

The target in experiment [9] is Retinoic acid receptor alpha (Homo sapiens) (UniProt P10276). Description: ATG_RARa_TRANS: Attagene TRANS-FACTORIAL HepG2 Assay for human Retinoic Acid Receptor alpha (RARa) (AID 2283005; active = hit-call score of the fitted dose curve at least 0.9, where 1 is the maximum). The procedure, abridged: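 HepG2 cells transiently transfected with multiple reporter units expressing chimeric RARα-GAL4 fusion, with GAL4-UAS-driven reporters. After 24 h compound exposure, reporter mRNA induction quantified by RT-PCR and capillary electrophoresis with fluorescent labeling; gain-of-signal fitted relative to DMSO control.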

Experiment [10] has as its target human Retinoic Acid Receptor gamma (RARg), RARG (gene 5916) (UniProt P13631). Description: ATG_RARg_TRANS: Attagene TRANS-FACTORIAL HepG2 Assay for human Retinoic Acid Receptor gamma (RARg) (AID 2283009; active = hit-call score of the fitted dose curve at least 0.9, where 1 is the maximum). Summed up: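 Gain-of-signal relative to DMSO is reported from fluorescent capillary electrophoresis of RT-PCR reporter products. These came from HepG2 cells expressing transfected RARg-GAL4 chimeras with UAS reporters, harvested 24 h after dosing.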

The structures appear in SMILES notation. Values joined by “and” are separate entries in the source; they are usually repeats but may differ in a detail not shown here. Equal entries are not always repeated. Records with an inconclusive call do not appear. Some structures have more than one record in an assay (separate samples or runs), and their calls can disagree. Active and inactive are the calls of the source. The calls were made as follows, unless noted: active = hit-call score of the fitted dose curve at least 0.9, where 1 is the maximum; inactive = score below 0.9.

Sequence of Retinoic acid receptor alpha (Homo sapiens) (P10276 whole entry, looked up, the tested form may be a part): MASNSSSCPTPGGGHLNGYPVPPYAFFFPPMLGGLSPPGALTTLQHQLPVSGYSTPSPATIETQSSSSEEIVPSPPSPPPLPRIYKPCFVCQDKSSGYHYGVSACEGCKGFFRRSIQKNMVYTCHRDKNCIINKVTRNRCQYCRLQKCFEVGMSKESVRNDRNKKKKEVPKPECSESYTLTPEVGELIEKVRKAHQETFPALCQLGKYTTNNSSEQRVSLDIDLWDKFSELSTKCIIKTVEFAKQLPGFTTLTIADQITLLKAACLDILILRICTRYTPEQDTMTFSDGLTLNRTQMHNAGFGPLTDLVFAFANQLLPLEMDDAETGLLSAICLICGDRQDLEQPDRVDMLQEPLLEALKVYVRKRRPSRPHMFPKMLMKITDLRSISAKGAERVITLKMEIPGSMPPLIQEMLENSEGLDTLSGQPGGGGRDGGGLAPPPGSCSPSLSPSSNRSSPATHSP
Sequence of human Retinoic Acid Receptor beta (RARb), RARB (gene 5915) (P10826 whole entry, looked up, the tested form may be a part): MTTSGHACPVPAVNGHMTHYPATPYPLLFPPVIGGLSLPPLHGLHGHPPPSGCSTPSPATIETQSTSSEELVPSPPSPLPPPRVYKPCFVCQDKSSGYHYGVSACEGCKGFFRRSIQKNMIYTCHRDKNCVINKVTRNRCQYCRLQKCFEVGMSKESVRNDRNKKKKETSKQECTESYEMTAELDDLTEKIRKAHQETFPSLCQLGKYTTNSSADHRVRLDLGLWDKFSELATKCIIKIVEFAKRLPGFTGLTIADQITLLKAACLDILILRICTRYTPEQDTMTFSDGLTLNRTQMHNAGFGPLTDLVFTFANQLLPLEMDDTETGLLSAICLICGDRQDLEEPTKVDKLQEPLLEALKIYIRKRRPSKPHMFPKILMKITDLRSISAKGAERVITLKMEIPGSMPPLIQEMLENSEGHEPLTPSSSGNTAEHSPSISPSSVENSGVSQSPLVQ
Sequence of Peroxisome proliferator-activated receptor gamma (Homo sapiens) (P37231 whole entry, looked up, the tested form may be a part): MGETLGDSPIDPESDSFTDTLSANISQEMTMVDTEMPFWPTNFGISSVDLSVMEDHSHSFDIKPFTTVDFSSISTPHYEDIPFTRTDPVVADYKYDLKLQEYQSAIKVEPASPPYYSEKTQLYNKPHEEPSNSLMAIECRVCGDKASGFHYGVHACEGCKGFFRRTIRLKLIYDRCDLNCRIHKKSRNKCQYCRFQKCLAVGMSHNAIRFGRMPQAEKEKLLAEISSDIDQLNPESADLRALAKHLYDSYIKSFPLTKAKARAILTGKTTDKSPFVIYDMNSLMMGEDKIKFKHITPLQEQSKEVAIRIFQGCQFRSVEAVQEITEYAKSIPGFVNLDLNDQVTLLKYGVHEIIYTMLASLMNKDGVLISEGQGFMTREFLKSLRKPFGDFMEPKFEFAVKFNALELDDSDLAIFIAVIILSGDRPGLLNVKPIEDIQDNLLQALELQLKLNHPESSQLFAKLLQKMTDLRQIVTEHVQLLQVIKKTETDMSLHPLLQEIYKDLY
Sequence of human Peroxisome Proliferator-activated Receptor alpha (PPARa), PPARA (gene 5465) (Q07869 whole entry, looked up, the tested form may be a part): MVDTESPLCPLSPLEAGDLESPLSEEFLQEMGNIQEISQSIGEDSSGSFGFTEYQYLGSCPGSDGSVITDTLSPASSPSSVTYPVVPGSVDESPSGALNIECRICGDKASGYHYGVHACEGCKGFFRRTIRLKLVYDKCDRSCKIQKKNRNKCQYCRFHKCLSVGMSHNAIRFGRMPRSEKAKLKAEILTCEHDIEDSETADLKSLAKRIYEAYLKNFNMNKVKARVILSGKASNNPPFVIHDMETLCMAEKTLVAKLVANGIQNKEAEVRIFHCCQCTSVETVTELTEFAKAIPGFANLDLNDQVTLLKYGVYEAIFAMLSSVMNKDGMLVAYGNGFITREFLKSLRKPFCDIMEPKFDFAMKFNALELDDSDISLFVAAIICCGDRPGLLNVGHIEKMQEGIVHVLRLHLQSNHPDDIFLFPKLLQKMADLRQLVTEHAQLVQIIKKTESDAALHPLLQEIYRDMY
Sequence of human Retinoic Acid Receptor gamma (RARg), RARG (gene 5916) (P13631 whole entry, looked up, the tested form may be a part): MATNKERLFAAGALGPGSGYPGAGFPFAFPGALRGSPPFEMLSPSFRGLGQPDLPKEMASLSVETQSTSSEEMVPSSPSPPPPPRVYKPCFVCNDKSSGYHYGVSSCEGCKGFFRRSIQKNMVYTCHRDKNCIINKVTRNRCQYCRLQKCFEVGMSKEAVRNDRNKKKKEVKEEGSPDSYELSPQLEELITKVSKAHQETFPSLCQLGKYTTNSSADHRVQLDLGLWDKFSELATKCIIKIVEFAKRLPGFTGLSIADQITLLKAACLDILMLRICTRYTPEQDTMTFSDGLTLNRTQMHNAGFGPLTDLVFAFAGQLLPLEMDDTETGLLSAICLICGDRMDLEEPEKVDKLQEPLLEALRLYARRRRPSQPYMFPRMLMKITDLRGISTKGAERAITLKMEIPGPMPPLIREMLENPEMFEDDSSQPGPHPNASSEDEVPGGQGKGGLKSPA
Sequence of Nuclear receptor subfamily 1 group I member 2 (Homo sapiens) (O75469 whole entry, looked up, the tested form may be a part): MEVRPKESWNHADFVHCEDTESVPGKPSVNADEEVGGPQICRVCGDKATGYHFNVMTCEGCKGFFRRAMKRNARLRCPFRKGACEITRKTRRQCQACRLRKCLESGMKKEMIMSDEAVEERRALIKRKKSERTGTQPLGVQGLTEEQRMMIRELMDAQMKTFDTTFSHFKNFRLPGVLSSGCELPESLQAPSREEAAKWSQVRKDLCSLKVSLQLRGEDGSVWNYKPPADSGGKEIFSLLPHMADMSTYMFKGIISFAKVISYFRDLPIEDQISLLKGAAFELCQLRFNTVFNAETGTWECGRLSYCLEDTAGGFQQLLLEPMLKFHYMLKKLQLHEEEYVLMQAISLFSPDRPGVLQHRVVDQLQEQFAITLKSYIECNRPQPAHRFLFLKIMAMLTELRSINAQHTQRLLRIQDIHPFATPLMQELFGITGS
Sequence of human Peroxisome Proliferator-activated Receptor delta (PPARd), PPARD (gene 5467) (Q03181 whole entry, looked up, the tested form may be a part): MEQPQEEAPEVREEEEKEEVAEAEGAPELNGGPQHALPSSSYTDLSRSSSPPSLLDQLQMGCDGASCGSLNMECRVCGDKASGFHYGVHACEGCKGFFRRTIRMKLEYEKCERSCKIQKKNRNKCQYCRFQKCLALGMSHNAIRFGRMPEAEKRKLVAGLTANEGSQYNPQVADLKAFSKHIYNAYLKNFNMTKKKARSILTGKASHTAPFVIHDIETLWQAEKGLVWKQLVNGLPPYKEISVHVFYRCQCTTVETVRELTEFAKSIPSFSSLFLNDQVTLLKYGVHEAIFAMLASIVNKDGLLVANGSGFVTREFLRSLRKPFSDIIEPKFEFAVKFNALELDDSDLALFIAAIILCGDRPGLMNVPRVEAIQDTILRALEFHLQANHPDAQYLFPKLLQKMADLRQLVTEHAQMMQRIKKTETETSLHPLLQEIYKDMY

Take `NC(=O)C(F)(F)C(F)(F)C(F)(F)C(F)(F)C(N)=O`: the outcome in [1], in [2], in experiment [3], in experiment [4], in experiment [5] and in experiment [6] was inactive. Besides, the outcome in [7] was inactive.
Turning to `NCC(F)(F)C(F)(F)C(F)(F)C(F)(F)C(F)(F)C(F)(F)C(F)(F)C(F)(F)F`, the outcome in [1], in experiment [2], in experiment [4], in experiment [8], in experiment [9] and in experiment [5] was inactive. Besides, the outcome in [6], in [7] and in experiment [10] was inactive.
`C[Si](Cl)(Cl)CCC(F)(F)C(F)(F)C(F)(F)C(F)(F)C(F)(F)C(F)(F)F`: the result in [1], in experiment [2], in experiment [3], in experiment [4], in [8] and in experiment [9] was inactive. Besides, in experiment [5], the outcome was inactive.
As to `O=C(Cl)C(F)(F)C(F)(F)C(F)(F)C(F)(F)C(F)(F)C(F)(F)F`, the result in [1], in [4], in [8], in experiment [9], in experiment [5] and in experiment [10] was inactive. Further, the results for the AC50 in experiment [2] and in experiment [6] were 10.9 µM (active) and 71.1 µM (active), respectively.
Take `CN(C(=O)C(F)(F)C(F)(F)C(F)(F)F)[Si](C)(C)C`: the outcome in experiment [1], in experiment [2], in experiment [3], in experiment [4], in experiment [9] and in [5] was inactive. In addition, the molecule was called inactive in experiment [6] and in experiment [7].
With `NC(=O)C(F)(F)C(F)(F)C(F)(F)C(F)(F)C(F)(F)C(F)(F)C(F)(F)F`, the outcome in experiment [1], in [4], in [8], in experiment [9], in [5] and in experiment [6] was inactive. Moreover, the result in experiment [7] and in experiment [10] was inactive. Also, in experiment [2], the AC50 was 86.9 µM (active).
Regarding `Cc1ccc(O)c(-n2nc3ccccc3n2)c1`, the outcome in experiment [1], in experiment [2], in [4], in experiment [8], in experiment [5] and in experiment [6] was inactive.
For `OCC(O)CC(F)(F)C(F)(F)C(F)(F)C(F)(F)C(F)(F)C(F)(F)C(F)(F)C(F)(F)F` (stereo unspecified), the result in experiment [1], in experiment [2], in experiment [3], in experiment [4], in experiment [8] and in [9] was inactive. In addition, the result in experiment [5], in experiment [6] and in experiment [10] was inactive.
Regarding `NS(=O)(=O)C(F)(F)C(F)(F)C(F)(F)C(F)(F)C(F)(F)C(F)(F)F`, the AC50 in experiment [1] is 46.4 µM (active) and 20.3 µM (active); in experiment [2], 28.2 µM (active); in experiment [5], 28.9 µM (active) and 49.6 µM (active); in experiment [6], 50.5 µM (active). Moreover, the molecule was called inactive in [3], in experiment [4], in [8] and in [10].
For `NCC(F)(F)C(F)(F)C(F)(F)C(F)(F)C(F)(F)C(F)(F)F`, the result in [1], in experiment [2], in [3], in experiment [4], in experiment [8] and in experiment [9] was inactive. Besides, the result in experiment [5] and in [6] was inactive.
As to `OCC(F)(F)C(F)(F)C(F)(F)C(F)(F)C(F)(F)C(F)(F)CO`, the result in [1], in experiment [2], in experiment [4], in experiment [5] and in [6] was inactive. For the same molecule, the AC50 in experiment [5] is 15.6 µM (active).
For `O=C(O)C(F)(F)C(F)(F)C(F)(F)C(F)(F)C(F)(F)C(F)(F)C(F)F`, the result in [1], in [3], in experiment [4] and in experiment [5] was inactive. The AC50 in experiment [2] is 6.55 µM (active); in experiment [6], 41.8 µM (active).
For `OCC(O)CC(F)(F)C(F)(F)C(F)(F)C(F)(F)F` (stereo unspecified), the outcome in experiment [1], in experiment [2], in experiment [4], in [5], in [6] and in [7] was inactive.
Consider `CCN(CC)c1ccc(C=O)c(O)c1`, for which the result in experiment [1], in [4], in experiment [5] and in experiment [7] was inactive. The AC50 in experiment [6] was 15.3 µM (active).
For the molecule `Nc1cc([N+](=O)[O-])cc(Cl)c1O`, the result in experiment [1], in experiment [2], in experiment [4], in experiment [5] and in experiment [7] was inactive.
Turning to `COC(F)(C(F)F)C(F)(F)F` (stereo unspecified), the result in experiment [1], in experiment [3], in experiment [4], in experiment [9], in [5] and in experiment [6] was inactive.
Take `Cc1ccc(S(=O)(=O)C(I)I)cc1`: the AC50 in [1] is 1.84 µM (active); in experiment [4], 3.35 µM (active); in experiment [5], 0.593 µM (active). In addition, the call in experiment [6] and in experiment [10] was inactive.
For the molecule `Cc1cnccn1`, the result in experiment [1], in experiment [3], in experiment [4], in experiment [9], in experiment [5] and in experiment [7] was inactive. For the same molecule, the result in experiment [10] was inactive.
For `O=C=NCc1cccc(CN=C=O)c1`, the result in [1], in [4], in experiment [5] and in experiment [7] was inactive.
Turning to `CCN(CC)c1ccc(C=O)cc1`, the outcome in [1], in experiment [3], in [4], in experiment [5] and in [6] was inactive. The AC50 in experiment [7] is 27.7 µM (active).
With `CCN(CC)c1ccc2c(c1)Oc1cc(N(CC)CC)ccc1C21OC(=O)c2ccccc21`, the outcome in [1], in [3] and in experiment [4] was inactive. Besides, the AC50 was 5.03 µM (active) in experiment [5], 17.6 µM (active) in experiment [6] and 0.348 µM (active) in experiment [7].
With `O=C(O)C(F)(F)C(F)(F)C(F)(F)OC(F)(C(F)(F)F)C(F)(F)F`, the result in [1], in experiment [4], in [5] and in experiment [10] was inactive. Moreover, the concentration at half-maximal activity (AC50) in experiment [2] is 24.6 µM (active); in experiment [6], 101 µM (active).
Turning to `O=S(=O)(O)CCC(F)(F)C(F)(F)C(F)(F)C(F)(F)F`, the outcome in experiment [1], in experiment [3], in [4], in experiment [9], in [5] and in experiment [6] was inactive.
For `O=C(O)CCC(F)(F)C(F)(F)C(F)(F)F`, the result in experiment [1], in experiment [2], in experiment [4], in experiment [5] and in experiment [6] was inactive.
Consider `NC(O)(C(F)(F)F)C(F)(F)F`, for which the outcome in [1], in experiment [4], in experiment [5] and in experiment [7] was inactive.
With `CCN=C1C=CC(=C(c2ccc(N(CC)CC)cc2)c2ccc(N(CC)CC)cc2)c2ccccc21`, the AC50 in experiment [1] is 1.74 µM (active); in experiment [4] it was 3.69 µM (active) and 3.76 µM (active); in experiment [5] it was 888 nM (active) and 871 nM (active). Moreover, the call in experiment [6] was inactive.
As to `CC1=CC2C3C=CC(C3)C2C1C` (stereo unspecified), the outcome in experiment [1], in [3], in [4], in [5] and in experiment [6] was inactive.

One may read the AC50 as the concentration giving half of the maximal activity seen.

(Values after PubChem BioAssay (EPA / NIEHS).)
